The whole screen tested about 640,000 compounds, of which about 9,300 (1.5%) were called active. The full list was thinned out, with actives kept by preference. Unmarked numbers belong to inactive results. No stated cut-off is given here; in the data, active means inhibition above about 32%; inactive means the rest.

This test is described as follows: TEAD-YAP interaction inhibition, primary screen, TEAD-YAP interaction inhibitor project, luminescence, HEK-TIYL cells (AID 1259422).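 Further: 0% = median of test compound wells and 100% = reference inhibitor wells.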 As to conditions: TEAD-Gal4/YAP UAS-luciferase luminescence, at 9.12 µM, hits give high values.
What is called inhibition is the drop in the measured response relative to a control, in per cent. `COc1ccc(N2CCN(S(=O)(=O)c3ccc(Cl)cc3)CC2)c([N+](=O)[O-])c1`: the inhibition is 6.09%. Under `Cc1cc(C(=O)COC(=O)CCC(=O)c2cccs2)c(C)n1Cc1ccco1` stands -6.67%. `CCCNc1ccc2ncc(-c3ccco3)n2n1`: the inhibition was 3.49%. Under `O=C(Nc1ccccn1)c1cc2c(s1)CCCC2` stands 93.2% (active); under `NC(=O)c1cc(NC(=O)C(F)(F)F)cc(C(N)=O)c1`, -9.16%; under `CCOC(=O)c1cc(-c2nnc(-c3ccccc3)o2)c(C)nc1C`, -1.76%. Under `CC(C)(C)c1ccc(C(=O)Nc2ccc(N3CCOCC3)c(Cl)c2)cc1` stands 0.56%; under `O=C(NC1CC1)C1CCN(C(=O)c2sccc2-n2cccc2)CC1`, 0.5%; under `O=C(CSc1nc2ccccc2s1)N1N=CCC1c1ccccc1` (stereo not drawn), 51.5% (active). In the case of `Cn1c(-c2ccc(F)cc2Cl)c(C(=O)O)c2ccccc2c1=O` it was 5.25%.

For the compound `O=C(O)CCCCCN1C(=O)/C(=C\c2cccs2)SC1=S`, the inhibition is 28.4%. On to `CCC(=O)N(Cc1ccco1)Cc1cc2cc3c(cc2[nH]c1=O)OCCO3`, for which the inhibition is -9.49%. For `COC(=O)c1c(C)oc2c1cc(NS(=O)(=O)c1ccc(Cl)cc1)c1ccccc12`, the inhibition is 11.4%. Turning to `CCOC(=O)N1CCN(S(=O)(=O)c2ccc(C(=O)Nc3nc(-c4ccccc4)c(C)s3)cc2)CC1`, the inhibition is -2.44%.

Turning to `CCN(CC)C(=O)C1CCCN(c2nc(NCCN(C(C)C)C(C)C)c3ncn(-c4ccsc4)c3n2)C1` (stereo not drawn), the inhibition is 36.7% (active).

With `CCCn1c(NCCO)nc2c1c(=O)n(C)c(=O)n2C`, the inhibition was 15.2%. Under `CC(C)CC1=NN2C(=N)/C(=C/c3ccc4c(c3)OCO4)C(=O)N=C2S1` stands -1.58%. Consider `O=C(NCc1ccccn1)c1cc(=O)c2ccccc2o1`, for which the inhibition is 0.58%.

Turning to `CCOC(=O)C1=C(C)N(c2ccc(C)c(C)c2)C(=O)/C1=C\c1cccs1`, the inhibition is 3.05%. Under `COc1ccc(-c2nc3ncnc(NCCc4ccc(O)cc4)c3[nH]2)cn1` stands 58.2% (active); under `COc1ccc(Nc2ccccc2)cc1`, -22.2%. In the case of `Cc1[nH]c2ccccc2c1CCNC(=O)/C(=C/c1ccccc1)NC(=O)c1cccc(Br)c1` it was 2.37%; in that of `O=C(c1cc2ccccc2oc1=O)N(Cc1ccccc1)c1cccc([N+](=O)[O-])c1`, 0.25%. In the case of `CC1CCc2c(sc(NC(=O)c3cc4ccccc4oc3=O)c2C#N)C1` (stereo not drawn) it was 11.2%.

Consider `COc1ccccc1N1CCN(C(=O)COc2ccc(Cl)cc2C)CC1`, for which the inhibition was 58.5% (active). In the case of `COc1ccc(NC(=O)c2ccc([N+](=O)[O-])o2)cc1OC` it was 5.63%; in that of `Cc1ccc2nc(C3CCN(CC(=O)NCc4ccccc4)CC3)[nH]c2c1`, 7.44%. For the compound `OC1(c2ccc(F)cc2)CC2CCC(C1)N2c1ncnc2nc[nH]c12` (stereo not drawn), the inhibition was 1.25%.

`Cc1occc1C(=O)Nc1ccc(NC(=O)c2ccoc2C)cc1`: the inhibition was -68.2%.

For `N#C/C(=C\c1cn(-c2ccccc2)nc1-c1ccc(Cl)cc1)C(N)=O`, the inhibition was 2.99%. Under `CC(=O)Oc1ccc2occ(C(=O)c3cc4ccccc4o3)c2c1` stands 53.6% (active); under `O=C(NCCc1ccccc1)C1CCC(Cn2c(SCc3ccc(Cl)cc3)nc3ccccc3c2=O)CC1` (stereo not drawn), 6.47%. For `CC1=NN(c2ccccc2)C(=O)C1/C=C1\SC(=O)NC1=O` (stereo not drawn), the inhibition was 13.7%. Under `O=C(Cc1cccc2ccccc12)N/N=C/c1cccnc1` stands 3.15%; under `O=C(CN1C(=O)[C@H]2CCCN2C(=O)c2ccccc21)NCc1ccccc1F`, 2.44%; under `COc1ccccc1N1CCN(S(=O)(=O)c2ccc(F)c(C(=O)Nc3ccc(C(C)C)cc3)c2)CC1`, -4.13%.

On to `COc1ccc(OCCSc2nnc3nc(C)cc(C)n23)cc1`, for which the inhibition is 0.54%. For `CCOC(=O)Nc1cc(=O)c2cc(C)ccc2o1`, the inhibition is 41.8% (active). For the compound `CCCn1nnnc1NC(=S)NC(=O)c1cc2ccccc2o1`, the inhibition was 35.9% (active). In the case of `Cc1ccccc1C(=O)NCC1(c2cccs2)CC1` it was -38.7%. In the case of `COc1ccc(CC(=O)Nc2ccc(-c3cn4c(C)csc4n3)cc2)cc1`, the inhibition was -12.5%.

With `CCOC(=O)N1CCN(S(=O)(=O)c2ccc(C(=O)Nc3ccc(F)cc3F)cc2)CC1`, the inhibition is 58.1% (active). For `CC1=C(C#N)C(c2ccc3c(c2)OCO3)C2=C(CC(C)(C)CC2=O)N1` (stereo not drawn), the inhibition was 10.8%. Under `COc1ccc(Cn2nnc(C(=O)Nc3cccc(Cl)c3)c2N)cc1` stands -9.56%; under `Cc1ncc(-c2ccc(F)cc2)c(C2CCCN(CCO)C2)n1` (stereo not drawn), -9.4%.

For `O=C(COc1ccc(Cl)cc1Cl)N1CCCc2ccccc21`, the inhibition is -11.7%. Consider `CCCCN(C)Cc1c(O)c(Cl)cc2c(C)cc(=O)oc12`, for which the inhibition was 6.72%. In the case of `CC(=O)Oc1cc(C(=O)Nc2cccc(C#N)c2)cc(C(=O)Nc2cccc(C#N)c2)c1` it was -1.56%; in that of `COc1ccccc1N1CCN(c2c(-c3ccc(Cl)cc3)c(=O)c2=O)CC1`, 70.2% (active).

With `COc1ccc(-c2nc(Nc3cc(Oc4ccccc4)cc([N+](=O)[O-])c3)c3ccccc3n2)cc1OC`, the inhibition was -13.1%. Under `O=c1c(-c2ccon2)coc2cc(O)ccc12` stands -4%. Under `Cc1ccccc1-n1c(SCC(=O)NNC(=O)c2ccco2)nnc1-c1cccnc1` stands -12%; under `CCOC(=O)c1ccc(NC(=O)C2CC(=O)N(CCc3ccccc3)C(=Nc3ccccc3)S2)cc1` (stereo not drawn), 5.21%.

Regarding `CC(C)c1ccc(S(=O)(=O)N2CCN(C(=O)/C=C/c3ccccc3)CC2)cc1`, the inhibition was 5.06%. For the compound `Cc1csc(NC(=O)c2ccc(I)cc2)n1`, the inhibition is -17.9%.

As for `CC(=O)Oc1c(C)cc(C)c2ccc(=O)[nH]c12`, the inhibition is -7.29%. In the case of `CCCC(=O)NC(c1ccccc1OC)c1cc([N+](=O)[O-])c2cccnc2c1O` (stereo not drawn) it was 20.6%. Consider `CC1CCc2sc(NC(=O)Cc3cccc4ccccc34)c(C#N)c2C1` (stereo not drawn), for which the inhibition is 2.89%.

As to `CCCOC(=O)c1[nH]c2c(c1C)C(=O)CC(c1cccs1)C2` (stereo not drawn), the inhibition was 54.8% (active). Under `COc1ccc(C2CC(C(F)(F)F)n3ncc(C(=O)N4CCN(c5cccc(Cl)c5)CC4)c3N2)cc1OC` (stereo not drawn) stands -6.74%. In the case of `COc1ccccc1NC1=C/C(=N/S(=O)(=O)c2ccc(F)cc2)c2ccccc2C1=O` it was -21.4%; in that of `CCN1CCN(c2cc(Nc3cc(OC)c(OC)c(OC)c3)c3c4c(onc24)-c2ccccc2C3=O)CC1`, 5.58%. Regarding `CC(=O)Oc1ccc(/C=C2\N=C(c3ccccc3F)OC2=O)cc1`, the inhibition was -4.17%. Under `COC(=O)c1ccc(/C=C2/SC(N)=NC2=O)cc1` stands 16%; under `Cc1ccc(/C=C/C(=O)N2CCN(c3ccc([N+](=O)[O-])cc3)CC2)cc1`, 2.02%; under `CC[N+]1=C(C)C(C)(C)c2cc(-c3ccccc3)ccc21`, 25.8%.

In the case of `CCN(CC)CCNC(=O)c1ccc(Nc2cc(Nc3ccccc3C(=O)NC)c(C(F)(F)F)cn2)c(C)c1`, the inhibition is 84.7% (active). `COc1cc(C(=O)Nc2cccc(-c3cn4ccc(C)cc4n3)c2)cc(OC)c1OC`: the inhibition was -17.7%.

As to `COc1ccc(CCNc2ncnc3nc(Nc4ccc(N5CCOCC5)cc4)[nH]c23)cc1`, the inhibition is 20.2%. Take `Cc1ncn(-c2ccc(Nc3ncc4cccc(-c5ccc6scnc6c5)c4n3)cc2)n1`: the inhibition is 3.89%. Under `CNC(=S)N/N=C/c1cccc(/C=N/NC(=S)NC)c1` stands -8.21%. In the case of `COc1ccc(-c2cc(C(=O)Nc3sc(C)c(C)c3C#N)c3ccccc3n2)cc1OC` it was -0.22%; in that of `Cc1ccc(/C=C2\SC(=S)N(c3cccc(O)c3)C2=O)o1`, -1.97%. In the case of `COc1cc(C(=O)Nc2ccc(Nc3nc(C)cc(N4CCCC4)n3)cc2)cc(OC)c1OC` it was 35.6% (active); in that of `Cc1ccc(OCc2nc3ccccc3n2CC(=O)Nc2cc(C)on2)cc1`, -69.6%. As for `O=C1NC(=Nc2ccc(F)cc2)S/C1=C\c1ccc(O)c(O)c1`, the inhibition was 51.2% (active). Turning to `Nc1c(Cl)cc(N2C(=O)c3cccc([N+](=O)[O-])c3C2=O)cc1Br`, the inhibition was -3.28%.

Turning to `O=C(NCc1ccccc1)c1csc(Nc2ncccn2)n1`, the inhibition was 5.56%. In the case of `CCS(=O)(=O)Nc1cccc(N2CCC(NCCn3nc(C)cc3C)CC2)c1`, the inhibition is 2.36%.

As for `CCOC(=O)C1=C(C)N(c2ccc(C)cc2)C(=O)/C1=C\c1ccc(OC)cc1`, the inhibition was -0.27%. Consider `C(/C=C/c1ccccc1)=Nc1ccc(N2CCOCC2)cc1`, for which the inhibition is 18.8%. Under `C=CCOC(=O)c1sc(N2C(=O)C(=O)/C(=C(/O)c3ccccc3)C2c2ccc(C)cc2)nc1C` (stereo not drawn) stands 7.19%; under `CCOc1ccccc1C(=O)NCc1ccc2c(c1)cc(C)n2C`, 51.1% (active).

Regarding `O=[N+]([O-])c1ccc(Cl)c(S(=O)(=O)n2nnc3ccccc32)c1`, the inhibition is -1.22%.

On to `CCOc1cccc(NC(=O)c2ccc(F)c(S(=O)(=O)N(CC)c3cccc(C)c3)c2)c1`, for which the inhibition is -0.19%. Turning to `CC(=O)c1ccc(NC(=O)CN2C(=O)C3C4CCC(C4)C3C2=O)cc1` (stereo not drawn), the inhibition was -12%. Under `Cc1ccc2cccc(SCC(=O)Nc3ccc(Br)cc3)c2n1` stands 17.4%; under `CCC(C)N1C(=O)C2C(C(=O)Nc3ccc(F)c(Cl)c3)C3C=CC2(O3)C1C(=O)NC1CCCC(C)C1C` (stereo not drawn), -20.7%; under `Cc1ncn(-c2ccc(Nc3nccc(N4CCc5[nH]ncc5C4)n3)cc2)n1`, 49.9% (active).

Regarding `Cc1cc(C(=O)N/N=C/c2ccc(Br)c([N+](=O)[O-])c2)n[nH]1`, the inhibition was 6.76%. In the case of `Nc1ccc2c(c1)C(=O)C(=O)c1cc(N)ccc1-2` it was 99% (active); in that of `CCCCCNC(=O)c1cc(C)nc2ccccc12`, 2.15%. In the case of `O=[N+]([O-])c1ccc2cnn(-c3cccc(C(F)(F)F)c3)c2c1` it was -0.71%.

Values taken from PubChem BioAssay AID1259422 (The Scripps Research Institute Molecular Screening Center, 2018).
